The source of these data is PubChem BioAssay (NCI).

Structures are written as SMILES. “And” between values parts separate entries of the source, which are not always exact repeats. Equal values may be shown once. About 83,000 compounds went through this panel and 20% of them were active in at least one assay; those are over-represented in the sample as a whole.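 Assay: single dose, 48 h. Readout: percent growth (0 = no net growth; negative = cell death). Active: <10.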 The source made the active and inactive calls.

Among the test systems are T-47D breast; BT-549 breast; MDA-MB-435 melanoma; SW-620 colon; HCT-116 colon; HCC-2998 colon; KM12 colon; MCF7 breast.
What all share (test): NCI-60 one-dose screen, 48 h (100 = growth as untreated, 0 = no growth, -100 = all killed)
What all share (settings): 10 µM

As for `Nc1c2ccccc2nc2ccccc12`, the growth with T-47D breast was 13.3% (inactive) and 30.4% (inactive) and 32.3% (inactive); in the assay on BT-549 breast, 33.8% (inactive) and 69.9% (inactive) and 83.1% (inactive); with MDA-MB-435 melanoma, 6.39% (active) and 30% (inactive) and 48.5% (inactive); with SW-620 colon it was 2.21% (active) and 14.3% (inactive) and 26.8% (inactive); in the assay on HCT-116 colon it was 7.6% (active) and 17.9% (inactive) and 18.2% (inactive); in the assay on HCC-2998 colon, 37.9% (inactive) and 24.7% (inactive) and 40.8% (inactive). The growth in the assay on KM12 colon is 19.1% (inactive) and 46.2% (inactive).
As to `CCN(CC)c1ccc(NC(C(=O)c2ccccc2)c2ccccc2)cc1` (stereo unspecified), the growth with T-47D breast is 8.44% (active); with BT-549 breast, 2.75% (active); in the assay on MDA-MB-435 melanoma it was 3.95% (active); in the assay on SW-620 colon, 6.54% (active); in the assay on HCT-116 colon, -19.6% (active); in the assay on HCC-2998 colon, 65.1% (inactive). Also, the growth in the assay on KM12 colon is 65.1% (inactive).
Regarding `CCCCCC(C)c1ccc(O)c(C)c1` (stereo unspecified), the growth in the assay with T-47D breast was 101% (inactive); in the assay on BT-549 breast, 99.7% (inactive); with MDA-MB-435 melanoma it was 105% (inactive); with SW-620 colon, 105% (inactive); in the assay on HCT-116 colon, 95.8% (inactive); in the assay on HCC-2998 colon, 103% (inactive). Also, the growth in the assay on KM12 colon is 106% (inactive).
Take `Cc1cc(O)c(C(C)C)cc1Cl`: the growth in the assay on T-47D breast was 98.8% (inactive); with BT-549 breast, 111% (inactive); in the assay with MDA-MB-435 melanoma, 99.2% (inactive); in the assay on SW-620 colon, 105% (inactive); in the assay with HCT-116 colon, 98.9% (inactive); in the assay on HCC-2998 colon, 101% (inactive). Moreover, in the assay on KM12 colon, the growth is 112% (inactive).
Take `CC1=CC(C)=Nc2ccc(Cl)cc2N1`: the growth in the assay with T-47D breast was 102% (inactive); with BT-549 breast, 108% (inactive); in the assay with MDA-MB-435 melanoma, 107% (inactive); in the assay on SW-620 colon, 98.8% (inactive); with HCT-116 colon, 100% (inactive); in the assay with HCC-2998 colon it was 103% (inactive). For the same compound, the growth in the assay with KM12 colon is 100% (inactive).
As for `O=C(C(=Cc1ccccc1)C(=O)c1ccccc1)c1ccccc1`, the growth in the assay with T-47D breast is 65.5% (inactive) and 74.7% (inactive); in the assay on BT-549 breast, 66% (inactive) and 103% (inactive); in the assay on MDA-MB-435 melanoma, 63.5% (inactive) and 104% (inactive); in the assay with SW-620 colon, 44.3% (inactive) and 84.4% (inactive); in the assay on HCT-116 colon, 18.3% (inactive) and 62.2% (inactive); with HCC-2998 colon, 92.4% (inactive) and 129% (inactive). Further, in the assay on KM12 colon, the growth was 47.8% (inactive) and 88.9% (inactive).
For `C[n+]1c2cc(N)ccc2cc2ccc(N)cc21`, the growth is -14.1% (active) and -9.22% (active) and -15% (active) in the assay with T-47D breast; 2.1% (active) [middle of 4 runs] with SW-620 colon.
On to `CN1CCN(CCCN2c3ccccc3Sc3ccc(C(F)(F)F)cc32)CC1`, for which the growth is 70.6% (inactive) with BT-549 breast; 27.6% (inactive) in the assay on MDA-MB-435 melanoma; 34.3% (inactive) with SW-620 colon; 13.9% (inactive) in the assay on MCF7 breast; 36% (inactive) in the assay on HCT-116 colon; -6.16% (active) with HCC-2998 colon. The growth with KM12 colon is 40.2% (inactive).
With `O=C(/C=C/c1ccccn1)c1ccccc1`, the growth with T-47D breast is 66.9% (inactive); with MDA-MB-435 melanoma, 52.4% (inactive); in the assay with SW-620 colon it was -51.3% (active); in the assay with MCF7 breast it was 15% (inactive); in the assay on HCT-116 colon it was -90.8% (active); with HCC-2998 colon it was 62.9% (inactive). The growth with KM12 colon is 7.87% (active).
With `Clc1cc(Cl)c(Cl)nn1`, the growth in the assay with T-47D breast was 79.3% (inactive); with BT-549 breast it was 82.8% (inactive); in the assay on MDA-MB-435 melanoma, 105% (inactive); with SW-620 colon, 107% (inactive); in the assay on HCT-116 colon it was 86.2% (inactive); in the assay with HCC-2998 colon, 119% (inactive). Besides, in the assay with KM12 colon, the growth was 105% (inactive).
Take `CC(=O)Nc1cc(C)ccc1C`: the growth was 107% (inactive) with T-47D breast; 112% (inactive) with BT-549 breast; 102% (inactive) in the assay with MDA-MB-435 melanoma; 96.4% (inactive) with SW-620 colon; 96.9% (inactive) in the assay with HCT-116 colon; 100% (inactive) in the assay on HCC-2998 colon. For the same compound, the growth in the assay on KM12 colon was 97.4% (inactive).
For `Oc1ccc(N=Nc2ccccn2)c(O)c1`, the growth is 37.3% (inactive) in the assay with T-47D breast; 36.6% (inactive) with BT-549 breast; 32.5% (inactive) with MDA-MB-435 melanoma; 32.9% (inactive) with SW-620 colon; 18.7% (inactive) with HCT-116 colon; 30% (inactive) in the assay on HCC-2998 colon. Further, the growth in the assay on KM12 colon is 26.9% (inactive).
With `COC(=O)C1C(O)C(C)C(O)C(C)C=C(C)C2=C3C(=C(C)C(=O)c4c(O)c(c(C)c(OC(C)=O)c43)NC(=O)C(C)=C/C=C\C(C)C(O)C(C)C1O)OCO2` (stereo unspecified), the growth was 117% (inactive) in the assay on T-47D breast; 130% (inactive) with MDA-MB-435 melanoma; 103% (inactive) in the assay with SW-620 colon; 96% (inactive) in the assay with HCT-116 colon; 145% (inactive) in the assay with HCC-2998 colon; 103% (inactive) in the assay with KM12 colon.
Consider `CC(C)(C)CC(C)(C)c1ccc(OCCO)cc1`, for which the growth is 105% (inactive) in the assay with T-47D breast; 115% (inactive) with MDA-MB-435 melanoma; 109% (inactive) in the assay on SW-620 colon; 102% (inactive) in the assay on HCT-116 colon; 110% (inactive) with HCC-2998 colon; 99.4% (inactive) in the assay on KM12 colon.
